Assay results taken from PubChem BioAssay (NCATS).
Inconclusive results are not listed. A call without a number means that no potency is given here. Calls of active or inactive are those of the source. Calls come from the whole dose curve; as a rule, active = well fitted curve in the direction sought with a large enough effect; inconclusive = small, poorly fitted or top-dose-only effect, or another doubt; inactive = no such curve, though single readings can be large; an effect the other way counts as inactive or inconclusive.

Assay: qHTS of pediatric cancer cell lines to identify multiple opportunities for drug repurposing: Primary screen for MG 63 (6-TG R) cells (AID 1347105); note: nearly all actives have a fitted effect of over 50% in size
Conditions: MG 63 (6-TG R) viability, CellTiter-Glo, 48 h; series mostly up to 46 µM
How it was run: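 Primary screen of approved and investigational compounds on cells in growth media at 37 degrees C, 5% CO2. MIPE set at 11-point and NPC set at 8-point dilutions; viability scored by ATP-based luminescence at 48 hours.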
For `CC(C)NCC(O)c1ccc(N)c(C#N)c1` (configuration not stated), the Potency was “inactive”.
With `CC(C)[N+](C)(CCC(C(N)=O)(c1ccccc1)c1ccccc1)C(C)C` the Potency was “inactive”.
In the case of `O=C(O)c1nn(Cc2ccc(Cl)cc2Cl)c2ccccc12`, the Potency is reported as “inactive”.
In the case of `CNC(=O)Oc1cccc2ccccc12`, the Potency is reported as “inactive”.
With `COc1ccc(C(=O)N2CCCC2=O)cc1` the Potency was “inactive”.
In the case of `C[C@]12C=CC(=O)C=C1CC[C@@H]1[C@@H]2CC[C@@]2(C)[C@H]1CC[C@]2(C)O`, the Potency is reported as “inactive”.
For `CN(C)CCc1c[nH]c2cccc(O)c12`, the Potency was “inactive”.
With `c1cc2c(c(N3CCNCC3)c1)OCCO2` the Potency was “inactive”.
With `CC(Cc1ccc2c(c1)OCO2)NO` (configuration not stated) the Potency was “inactive”.
With `CC(C)=CCN1CC[C@@]2(C)c3cc(O)ccc3C[C@@H]1[C@@H]2C` the Potency was “inactive”.
In the case of `CNC(=O)NC(O)C(Cl)(Cl)Cl` (configuration not stated), the Potency is reported as “inactive”.
With `CC(C)(O)C(Cl)(Cl)Cl` the Potency was “inactive”.
In the case of `C[C@]12Cc3nonc3C[C@@H]1CC[C@@H]1[C@@H]2CC[C@@]2(C)[C@H]1CC[C@]2(C)O`, the Potency is reported as “inactive”.
In the case of `CCCCC1C(=O)NC(=O)N(C2CCCCC2)C1=O` (configuration not stated), the Potency is reported as “inactive”.
With `Oc1c(Br)cc(Br)cc1Br` the Potency was “inactive”.
With `ClCCCN1CCN(c2cccc(Cl)c2)CC1` the Potency was “inactive”.
In the case of `COc1cc(CC#N)cc(OC)c1OC`, the Potency is reported as “inactive”.
With `COc1ccc(CN2CCNCC2)c(OC)c1OC` the Potency was “inactive”.
For `OC(c1ccccc1)(c1ccccc1)C1CCNCC1`, the Potency was “inactive”.
In the case of `Cc1ccc(N=CN(C)C=Nc2ccc(C)cc2C)c(C)c1`, the Potency is reported as “inactive”.
For `C[N+](C)(C)CCOC(=O)C(O)(c1ccccc1)c1ccccc1`, the Potency was “inactive”.
In the case of `O=C(N[C@H]1N=C(c2ccccc2F)c2cccc3c2N(CC3)C1=O)c1cc2ccccc2[nH]1`, the Potency is reported as “inactive”.
For `CCOC(=O)C(c1c(O)c2ccccc2oc1=O)c1c(O)c2ccccc2oc1=O`, the Potency was “inactive”.

Assay: qHTS of pediatric cancer cell lines to identify multiple opportunities for drug repurposing: Primary screen for control Hh wild type fibroblast cells (AID 1347106);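 note: a drop in luminescence marks cytotoxicity and a rise apparent proliferation; nearly all actives have a fitted effect of over 55% in size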
Conditions: Hh wild-type fibroblast viability, CellTiter-Glo luminescence, 48 h; series mostly up to 46 µM
How it was run: (§1)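 Cells (500-1,000/well) in growth media were settled 5 h at 37 degrees C, then given compounds for 48 h. Viability was read as CellTiter-Glo luminescence. Primary runs used MIPE at 11 points (0.78 nM-46 µM) and NPC at 8 points (0.59 nM-46 µM); follow-ups used 11 points.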
With `CC(C)NCC(O)c1ccc(N)c(C#N)c1` (configuration not stated) the Potency was “inactive”.
With `CC(C)[N+](C)(CCC(C(N)=O)(c1ccccc1)c1ccccc1)C(C)C` the Potency was “inactive”.
For `CCN(CC)C(C)C(=O)c1ccccc1` (configuration not stated), the Potency was “inactive”.
With `CCC1(c2ccccc2)CCC(=O)NC1=O` (configuration not stated) the Potency was “inactive”.
For `O=C(O)c1nn(Cc2ccc(Cl)cc2Cl)c2ccccc12`, the Potency was “inactive”.
With `CCOC(=O)c1ncn2c1CN(C)C(=O)c1c(I)cccc1-2` the Potency was “inactive”.
For `CNC(=O)Oc1cccc2ccccc12`, the Potency was “inactive”.
For `COc1ccc(C(=O)N2CCCC2=O)cc1`, the Potency was “inactive”.
In the case of `C[C@]12C=CC(=O)C=C1CC[C@@H]1[C@@H]2CC[C@@]2(C)[C@H]1CC[C@]2(C)O`, the Potency is reported as “inactive”.
For `C=CC[C@]1(O)CC[C@H]2[C@@H]3CCC4=CC(=O)CCC4=C3C=C[C@@]21C`, the Potency was “inactive”.
In the case of `OC(O)C(Cl)(Cl)Cl`, the Potency is reported as “inactive”.
In the case of `CN(C)CCc1c[nH]c2cccc(O)c12`, the Potency is reported as “inactive”.
For `c1cc2c(c(N3CCNCC3)c1)OCCO2`, the Potency was “inactive”.
For `CC(Cc1ccc2c(c1)OCO2)NO` (configuration not stated), the Potency was “inactive”.
In the case of `CN1C(=O)CN=C(c2ccccc2)c2cc([N+](=O)[O-])ccc21`, the Potency is reported as “inactive”.
In the case of `CC1N=C(N)OC1c1ccccc1` (configuration not stated), the Potency is reported as “inactive”.
With `CC1=C2[C@H]3OC(=O)[C@@H](C)[C@@H]3CC[C@@]2(C)C=CC1=O` the Potency was “inactive”.
With `Cc1ncc2n1-c1ccc(Cl)cc1C(c1ccccc1F)=NC2` the Potency was “inactive”.
For `CCCCCCCCCCCC[N+](C)(C)CCOc1ccccc1`, the Potency was “inactive”.
With `CN1C(=O)CN=C(c2ccccc2)c2cc(Cl)ccc21` the Potency was “inactive”.
For `COC(=O)C1=CCCN(C)C1`, the Potency was “inactive”.
For `CC(C)=CCN1CC[C@@]2(C)c3cc(O)ccc3C[C@@H]1[C@@H]2C`, the Potency was “inactive”.
In the case of `CNC(=O)NC(O)C(Cl)(Cl)Cl` (configuration not stated), the Potency is reported as “inactive”.
In the case of `CC(C)(O)C(Cl)(Cl)Cl`, the Potency is reported as “inactive”.
For `C[C@]12Cc3nonc3C[C@@H]1CC[C@@H]1[C@@H]2CC[C@@]2(C)[C@H]1CC[C@]2(C)O`, the Potency was “inactive”.
With `CCCCC1C(=O)NC(=O)N(C2CCCCC2)C1=O` (configuration not stated) the Potency was “inactive”.
For `CCCN(CCC)CCc1c[nH]c2ccccc12`, the Potency was “inactive”.
With `Oc1c(Br)cc(Br)cc1Br` the Potency was “inactive”.
With `ClCCCN1CCN(c2cccc(Cl)c2)CC1` the Potency was “inactive”.
In the case of `COc1cc(CC#N)cc(OC)c1OC`, the Potency is reported as “inactive”.
In the case of `CNC(C)Cc1ccc2c(c1)OCO2` (configuration not stated), the Potency is reported as “inactive”.
For `COc1ccc(CN2CCNCC2)c(OC)c1OC`, the Potency was “inactive”.
For `OC(c1ccccc1)(c1ccccc1)C1CCNCC1`, the Potency was “inactive”.
For `CCOC(=O)NC(C)(C)Cc1ccc(Cl)cc1`, the Potency was “inactive”.
For `Cc1ccc(N=CN(C)C=Nc2ccc(C)cc2C)c(C)c1`, the Potency was “inactive”.
For `C[N+](C)(C)CCOC(=O)C(O)(c1ccccc1)c1ccccc1`, the Potency was “inactive”.
In the case of `O=C(N[C@H]1N=C(c2ccccc2F)c2cccc3c2N(CC3)C1=O)c1cc2ccccc2[nH]1`, the Potency is reported as “inactive”.
In the case of `CCOC(=O)C(c1c(O)c2ccccc2oc1=O)c1c(O)c2ccccc2oc1=O`, the Potency is reported as “inactive”.
For `CC1Sc2c(C(=O)O)c(=O)c3cc(F)c(N4CCNCC4)cc3n21` (configuration not stated), the Potency was “inactive”.
In the case of `CC[C@H]1C[C@@H]2C[C@H]3c4[nH]c5ccc(OC)cc5c4CCN(C2)[C@@H]13`, the Potency is reported as “inactive”.

Assay: qHTS of pediatric cancer cell lines to identify multiple opportunities for drug repurposing: Primary screen for Rh30 cells (AID 1347107); note: nearly all actives have a fitted effect of over 75% in size
Conditions: Rh30 rhabdomyosarcoma viability, CellTiter-Glo luminescence, 48 h; series mostly up to 46 µM
How it was run: as §1
For `CCN(CC)C(C)C(=O)c1ccccc1` (configuration not stated), the Potency was “inactive”.
With `CCC1(c2ccccc2)CCC(=O)NC1=O` (configuration not stated) the Potency was “inactive”.
In the case of `O=C(O)c1nn(Cc2ccc(Cl)cc2Cl)c2ccccc12`, the Potency is reported as “inactive”.
In the case of `CCOC(=O)c1ncn2c1CN(C)C(=O)c1c(I)cccc1-2`, the Potency is reported as “inactive”.
In the case of `CNC(=O)Oc1cccc2ccccc12`, the Potency is reported as “inactive”.
With `COc1ccc(C(=O)N2CCCC2=O)cc1` the Potency was “inactive”.
With `C[C@]12C=CC(=O)C=C1CC[C@@H]1[C@@H]2CC[C@@]2(C)[C@H]1CC[C@]2(C)O` the Potency was “inactive”.
For `CN(C)CCc1c[nH]c2cccc(O)c12`, the Potency was “inactive”.
With `c1cc2c(c(N3CCNCC3)c1)OCCO2` the Potency was “inactive”.
With `CC(Cc1ccc2c(c1)OCO2)NO` (configuration not stated) the Potency was “inactive”.
In the case of `CC1=C2[C@H]3OC(=O)[C@@H](C)[C@@H]3CC[C@@]2(C)C=CC1=O`, the Potency is reported as “inactive”.
For `Cc1ncc2n1-c1ccc(Cl)cc1C(c1ccccc1F)=NC2`, the Potency was “inactive”.
For `CN1C(=O)CN=C(c2ccccc2)c2cc(Cl)ccc21`, the Potency was “inactive”.
In the case of `CC(C)=CCN1CC[C@@]2(C)c3cc(O)ccc3C[C@@H]1[C@@H]2C`, the Potency is reported as “inactive”.
With `CNC(=O)NC(O)C(Cl)(Cl)Cl` (configuration not stated) the Potency was “inactive”.
With `CC(C)(O)C(Cl)(Cl)Cl` the Potency was “inactive”.
In the case of `C[C@]12Cc3nonc3C[C@@H]1CC[C@@H]1[C@@H]2CC[C@@]2(C)[C@H]1CC[C@]2(C)O`, the Potency is reported as “inactive”.
With `CCCN(CCC)CCc1c[nH]c2ccccc12` the Potency was “inactive”.
In the case of `ClCCCN1CCN(c2cccc(Cl)c2)CC1`, the Potency is reported as “inactive”.
For `CNC(C)Cc1ccc2c(c1)OCO2` (configuration not stated), the Potency was “inactive”.
In the case of `COc1ccc(CN2CCNCC2)c(OC)c1OC`, the Potency is reported as “inactive”.
For `OC(c1ccccc1)(c1ccccc1)C1CCNCC1`, the Potency was “inactive”.
For `CCOC(=O)NC(C)(C)Cc1ccc(Cl)cc1`, the Potency was “inactive”.
With `Cc1ccc(N=CN(C)C=Nc2ccc(C)cc2C)c(C)c1` the Potency was “inactive”.
In the case of `C[N+](C)(C)CCOC(=O)C(O)(c1ccccc1)c1ccccc1`, the Potency is reported as “inactive”.
With `O=C(N[C@H]1N=C(c2ccccc2F)c2cccc3c2N(CC3)C1=O)c1cc2ccccc2[nH]1` the Potency was “inactive”.
In the case of `CCOC(=O)C(c1c(O)c2ccccc2oc1=O)c1c(O)c2ccccc2oc1=O`, the Potency is reported as “inactive”.
With `CC1Sc2c(C(=O)O)c(=O)c3cc(F)c(N4CCNCC4)cc3n21` (configuration not stated) the Potency was “inactive”.
For `CC[C@H]1C[C@@H]2C[C@H]3c4[nH]c5ccc(OC)cc5c4CCN(C2)[C@@H]13`, the Potency was “inactive”.
